# Test results published in paper PMC5913336, “True equilibrium measurement of transcription factor-DNA binding affinities using automated polarization microscopy”.
# Target: Ttk-PF (Drosophila melanogaster, UniProt P17789 499-564)
# Experiment: FP; 33 mM phosphate pH 7.0, 90 mM NaCl, 0.01% Tween 20, 0.1 mM DTT, 0.5% agarose; room temperature
# Conditions: dsDNA, one strand shown
Sequence,binding signal,Kd [µM]
TCGCCTGGATAAC,> 208 Kd / Kd of best base at the position,–
TCGCCAGGAGAAC,8.25 Kd / Kd of best base at the position,–
TCGCCAGGATACC,3.82 Kd / Kd of best base at the position,–
TCGCCAGGATAAC,–,~0.048
CCGCCAGGATAAC,3.01 Kd / Kd of best base at the position,–
TCGCCAGGTTAAC,12.8 Kd / Kd of best base at the position,–
TCGCCAGTATAAC,> 208 Kd / Kd of best base at the position,–
TCTCCAGGATAAC,3.54 Kd / Kd of best base at the position,–
TCGCCAGGATAAT,1.84 Kd / Kd of best base at the position,–
TCGCCAGAATAAC,> 208 Kd / Kd of best base at the position,–
TGGCCAGGATAAC,2.43 Kd / Kd of best base at the position,–
TCGCCAGGATATC,1.65 Kd / Kd of best base at the position,–
TCCCCAGGATAAC,2.9 Kd / Kd of best base at the position,–
TCGCCAGGATTAC,1.69 Kd / Kd of best base at the position,–
TCGCGAGGATAAC,67.2 Kd / Kd of best base at the position,–
TCGCCAGGATAAA,1.28 Kd / Kd of best base at the position,–
TCGCCCGGATAAC,> 208 Kd / Kd of best base at the position,–
TCGCCACGATAAC,> 208 Kd / Kd of best base at the position,–
TTGCCAGGATAAC,1.71 Kd / Kd of best base at the position,–
TCGACAGGATAAC,26.7 Kd / Kd of best base at the position,–

Sequence,binding signal,Kd [µM]
TCGGCAGGATAAC,1.42 Kd / Kd of best base at the position,–
TCGCTAGGATAAC,> 208 Kd / Kd of best base at the position,–
TAGCCAGGATAAC,1.69 Kd / Kd of best base at the position,–
TCGCCAGGAAAAC,13.5 Kd / Kd of best base at the position,–
ACGCCAGGATAAC,2.88 Kd / Kd of best base at the position,–
TCGCCAGGATGAC,3.28 Kd / Kd of best base at the position,–
TCGCCAGCATAAC,5.81 Kd / Kd of best base at the position,–
TCGCCAGGGTAAC,8.56 Kd / Kd of best base at the position,–
TCGCCAGGACAAC,12.9 Kd / Kd of best base at the position,–
TCGCCAGGATAGC,1 Kd / Kd of best base at the position,–
TCGCCGGGATAAC,> 208 Kd / Kd of best base at the position,–
TCGCCAGGATCAC,7.79 Kd / Kd of best base at the position,–
TCACCAGGATAAC,5.13 Kd / Kd of best base at the position,–
TCGCCAGGCTAAC,5.16 Kd / Kd of best base at the position,–
TCGTCAGGATAAC,> 208 Kd / Kd of best base at the position,–
TCGCCAGGATAAG,1.76 Kd / Kd of best base at the position,–
TCGCCAAGATAAC,124 Kd / Kd of best base at the position,–
TCGCCATGATAAC,> 208 Kd / Kd of best base at the position,–
GCGCCAGGATAAC,2.76 Kd / Kd of best base at the position,–
